Pf apPOL block: Pf-apPOL inhibitors, biochemical, fluorescence; Recombinant Pf-apPOL, molecular beacon fluorescence, 1.5 h; inhibition, % at 10 µM; actives 0.25% (n = 210,000); AID 1794808, 2022
mHTT CaM bind: mutant huntingtin-calmodulin interaction inhibitors – biochemical, AlphaScreen, primary screen | P42858 | AlphaScreen His-mHTT/GST-CaM binding, luminescence | inhibition, % at 15 µM | actives 3.6% (n = 190,000);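 also: 0% = both proteins with DMSO and 100% = one protein alone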
Target sequence (P42858 whole entry, looked up, stated change not applied): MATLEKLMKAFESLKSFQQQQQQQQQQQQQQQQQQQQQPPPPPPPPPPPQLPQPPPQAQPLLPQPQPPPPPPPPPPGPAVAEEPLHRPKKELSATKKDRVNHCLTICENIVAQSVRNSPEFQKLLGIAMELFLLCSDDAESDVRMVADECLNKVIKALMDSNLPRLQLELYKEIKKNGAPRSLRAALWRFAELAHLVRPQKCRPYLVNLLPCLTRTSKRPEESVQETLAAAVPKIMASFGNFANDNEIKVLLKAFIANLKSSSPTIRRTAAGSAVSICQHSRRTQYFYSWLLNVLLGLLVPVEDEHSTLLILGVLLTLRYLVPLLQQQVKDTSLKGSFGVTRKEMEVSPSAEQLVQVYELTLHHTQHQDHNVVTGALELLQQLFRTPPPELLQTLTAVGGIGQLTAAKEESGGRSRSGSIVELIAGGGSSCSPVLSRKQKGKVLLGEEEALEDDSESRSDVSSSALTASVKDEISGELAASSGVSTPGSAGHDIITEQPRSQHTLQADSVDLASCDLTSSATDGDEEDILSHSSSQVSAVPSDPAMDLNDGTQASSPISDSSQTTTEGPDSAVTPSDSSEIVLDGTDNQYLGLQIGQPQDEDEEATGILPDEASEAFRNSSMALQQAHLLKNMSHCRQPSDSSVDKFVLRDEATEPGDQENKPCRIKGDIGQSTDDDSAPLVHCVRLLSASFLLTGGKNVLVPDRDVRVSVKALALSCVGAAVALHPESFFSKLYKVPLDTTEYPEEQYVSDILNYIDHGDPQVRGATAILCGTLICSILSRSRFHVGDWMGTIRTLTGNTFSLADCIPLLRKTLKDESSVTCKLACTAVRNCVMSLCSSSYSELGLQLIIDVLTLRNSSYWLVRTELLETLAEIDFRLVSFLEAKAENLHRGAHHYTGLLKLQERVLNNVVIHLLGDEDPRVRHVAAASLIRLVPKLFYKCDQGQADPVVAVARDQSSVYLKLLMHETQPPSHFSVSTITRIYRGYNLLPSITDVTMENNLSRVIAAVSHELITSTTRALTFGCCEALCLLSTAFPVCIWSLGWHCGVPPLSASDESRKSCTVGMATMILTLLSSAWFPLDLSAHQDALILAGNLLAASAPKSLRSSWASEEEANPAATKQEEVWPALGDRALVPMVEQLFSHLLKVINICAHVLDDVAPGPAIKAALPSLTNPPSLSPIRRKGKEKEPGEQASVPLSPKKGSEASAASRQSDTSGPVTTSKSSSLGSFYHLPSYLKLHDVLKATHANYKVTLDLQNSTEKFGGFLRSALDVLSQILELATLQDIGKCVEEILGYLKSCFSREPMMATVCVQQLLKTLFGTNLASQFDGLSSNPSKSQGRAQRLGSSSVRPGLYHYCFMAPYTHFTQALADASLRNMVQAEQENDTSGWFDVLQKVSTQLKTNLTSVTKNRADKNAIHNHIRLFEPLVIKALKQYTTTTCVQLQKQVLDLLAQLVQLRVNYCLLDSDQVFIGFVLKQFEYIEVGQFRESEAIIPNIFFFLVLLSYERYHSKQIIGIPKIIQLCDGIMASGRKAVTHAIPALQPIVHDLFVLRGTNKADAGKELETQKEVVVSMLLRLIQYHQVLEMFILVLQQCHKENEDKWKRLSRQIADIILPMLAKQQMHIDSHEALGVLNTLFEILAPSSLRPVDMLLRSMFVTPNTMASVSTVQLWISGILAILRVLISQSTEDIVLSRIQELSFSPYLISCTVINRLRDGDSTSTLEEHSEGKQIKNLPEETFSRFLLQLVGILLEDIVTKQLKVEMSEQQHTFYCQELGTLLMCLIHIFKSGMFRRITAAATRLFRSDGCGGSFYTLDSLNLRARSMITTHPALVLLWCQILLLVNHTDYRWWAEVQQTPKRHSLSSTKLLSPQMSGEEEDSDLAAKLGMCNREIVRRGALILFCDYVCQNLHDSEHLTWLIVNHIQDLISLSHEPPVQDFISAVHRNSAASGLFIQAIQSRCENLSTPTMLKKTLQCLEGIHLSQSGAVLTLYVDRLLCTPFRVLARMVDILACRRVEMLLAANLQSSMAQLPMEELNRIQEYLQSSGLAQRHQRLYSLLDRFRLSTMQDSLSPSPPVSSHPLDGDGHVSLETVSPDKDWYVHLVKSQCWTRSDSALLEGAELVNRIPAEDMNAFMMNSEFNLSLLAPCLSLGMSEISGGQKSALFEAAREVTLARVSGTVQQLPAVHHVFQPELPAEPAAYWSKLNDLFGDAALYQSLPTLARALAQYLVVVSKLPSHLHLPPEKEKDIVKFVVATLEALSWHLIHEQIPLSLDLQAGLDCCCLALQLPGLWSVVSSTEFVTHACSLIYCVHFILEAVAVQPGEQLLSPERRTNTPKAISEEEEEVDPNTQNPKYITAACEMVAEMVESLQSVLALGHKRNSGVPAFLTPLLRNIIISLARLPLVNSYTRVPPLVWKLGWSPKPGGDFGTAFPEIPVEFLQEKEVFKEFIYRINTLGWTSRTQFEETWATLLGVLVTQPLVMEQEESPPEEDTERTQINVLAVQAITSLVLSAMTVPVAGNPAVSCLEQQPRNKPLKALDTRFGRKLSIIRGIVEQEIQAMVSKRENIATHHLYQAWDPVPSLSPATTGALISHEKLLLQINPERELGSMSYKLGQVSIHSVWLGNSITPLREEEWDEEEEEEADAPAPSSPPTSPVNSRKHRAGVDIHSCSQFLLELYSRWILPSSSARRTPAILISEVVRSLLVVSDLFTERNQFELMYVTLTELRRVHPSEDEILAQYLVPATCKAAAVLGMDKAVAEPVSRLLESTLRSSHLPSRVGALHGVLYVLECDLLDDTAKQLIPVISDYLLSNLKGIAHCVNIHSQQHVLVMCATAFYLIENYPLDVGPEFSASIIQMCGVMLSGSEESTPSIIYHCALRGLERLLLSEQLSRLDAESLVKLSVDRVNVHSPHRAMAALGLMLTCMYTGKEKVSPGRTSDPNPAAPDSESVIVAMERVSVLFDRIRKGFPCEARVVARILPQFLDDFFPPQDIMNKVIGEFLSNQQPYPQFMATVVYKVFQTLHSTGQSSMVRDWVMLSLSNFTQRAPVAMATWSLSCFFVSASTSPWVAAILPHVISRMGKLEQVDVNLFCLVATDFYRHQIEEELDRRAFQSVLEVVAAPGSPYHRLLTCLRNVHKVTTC
* marks the source's active call; other numbers are inactive results; i = inactive; · = no result shown; + = active, no number. The sample as a whole holds a higher share of hits than the screen did. Rule as the data show it: active = inhibition above about 50%; inactive = the rest.

SMILES	Pf apPOL block	mHTT CaM bind
O=C(Nc1ccc(F)cc1)c1cccc([N+](=O)[O-])c1	-9	-1
O=C(CCN1CCN(c2nccc(C(F)(F)F)n2)CC1)N1CCCN(c2ccc(C(F)(F)F)cn2)CC1	-11	·
NCCOC12CC3CC(CC(C3)C1)C2	·	-8
CCCC1c2ccc(C)n2CCN1C(=O)Nc1cccc(Cl)c1 (configuration not stated)	6	28
Cc1ccc(C(=O)N2CCC(c3nncn3-c3ccccc3)CC2)cc1	2	-4
CCCC1c2cccn2CCN1C(=O)Nc1ccc(C)c(F)c1 (configuration not stated)	3	51*
COCCn1cc2c3c(cccc31)CN(C(=O)c1ccc(F)c(F)c1)CC2	-2	61*
Cc1[nH]c(C(=O)N2CCC(CC(=O)NCCc3c[nH]c4ccccc34)CC2)c(C)c1C	-3	90*
Cc1cc2c(N3CCCC(C(=O)N4CCN(C5CCCCC5)CC4)C3)nccc2s1 (configuration not stated)	-5	40
O=C(c1cc2ncc(Br)cn2n1)N1CCOCC1	12	1
Cc1ccsc1C1C=C(c2cccc(Br)c2)Nc2ncnn21 (configuration not stated)	-2	4
CS(=O)(=O)N1CCC(C(=O)Nc2nnc(-c3ccsc3)o2)CC1	4	10
Cc1cc(=O)n(CC(=O)Nc2ccc(F)cc2Cl)c(N2CCCCC2)n1	-2	-8
CC1(CC(=O)Nc2ccccc2)NN=C(c2ccccc2)S1 (configuration not stated)	-2	73*
O=c1/c(=C/c2ccccc2O)sc2n1CN(c1ccc(Cl)cc1)CN=2	51*	13
Cc1cc2c(cc(C(=O)N3CCOCC3)n2CC2CCC2)s1	-8	16
CCCCN1CC[C@H]2C=CC[C@@H](C(=O)N3CCOCC3)[C@H]2C1=O	-3	-8
CCn1c(=O)c(NCc2ccc(C)c(C)c2)nc2ccncc21	-9	4
CC(=O)Nc1ccc(S(=O)(=O)Nc2ccc3c(c2)oc2ccccc23)cc1	-6	45
COc1cc(C2C(C#N)=C(N)N(c3c(F)cccc3F)C3=C2C(=O)CC(C)(C)C3)ccc1O (configuration not stated)	-3	16
CSc1ccc(Cl)c(C(=O)Nc2c(C)n(C)n(-c3ccccc3)c2=O)c1	63*	-2
Cc1ccc(-n2nc3c(c2NC(=O)C2CCCC2)CS(=O)(=O)C3)c(C)c1	-4	4
Nc1sc(SCC(=O)Nc2ccc3c(c2)OCO3)nc1-c1ccccc1	1	78*
CCN(CC)Cc1c(O)ccc2c1OC(=Cc1cccc(Cl)c1)C2=O	-2	53*
O=C(ON1C(=O)C2C3C=CC(O3)C2C1=O)c1cccnc1Oc1ccccc1 (configuration not stated)	77*	·
SMILES	Pf apPOL block	mHTT CaM bind
COc1ccc(-c2csc(=NCCO)n2-c2ccccc2)cc1	2	6
O=C(COc1ccccc1F)Nc1nnc(C2CCCCC2)o1	-10	63*
COc1ccc(NC(=O)C2CCN(c3cc(=O)n(C)c(=O)n3C)CC2)cc1OC	0	39
O=C(O)c1cncc(-c2ccccc2)c1	80*	·
Cc1cc(C)c(-c2noc(C)n2)c(NC(=O)c2cc(Cl)ccc2F)n1	1	-8
CC1CCN(Cc2cc([N+](=O)[O-])c(O)c3ncccc23)CC1	-89	100*
N#C/C(=C\c1cccs1)C(=O)Nc1ncc(Cc2cccc(Cl)c2)s1	19	23
COc1ccc(C(=O)NCCc2c[nH]c3ccccc23)cc1	-6	2
CC(=O)NCc1csc(C2CCCN(S(=O)(=O)c3cccc(Cl)c3)C2)n1 (configuration not stated)	-8	4
O=C(NC1CCN(Cc2ccccc2)CC1)c1sc2ccccc2c1Cl	-2	3
COc1ccccc1C(=O)N1CCN=C1N1CCN(c2ccccc2F)CC1	-2	-1
Nc1ncnc(Nc2cccc(C(F)(F)F)c2)n1	6	·
Cc1cccc([C@H]2[C@@H]3C=CCC[C@@]3(C)C(=O)N2Cc2ccccc2)c1	-6	5
Cc1ccc2nc(NC(=O)C3CC(=O)N(CCc4c[nH]c5ccc(F)cc45)C3)sc2c1 (configuration not stated)	-1	91*
O=C1C2CC=C(Cl)CC2C(=O)N1CNc1ccccc1 (configuration not stated)	-1	-1
O=C1/C(=C/c2cc([N+](=O)[O-])ccc2Cl)Sc2ccccc21	5	22
CC(=O)c1sc(=S)n(CCc2ccc(Cl)cc2)c1C	-10	·
Cc1ccc(/C=c2\sc3n(c2=O)C(N)=C(C#N)C(c2ccc(C)o2)C=3C#N)o1 (configuration not stated)	7	59*
COC(=O)c1ccc(NC(=O)C(=O)NCc2ccc3c(c2)OCO3)cc1	-3	-12
CCCNC(=O)C1CCN(c2cncnc2N(C)C)CC1	-8	-4
COc1cc(/C=C2/SC(=Nc3ccccc3Cl)NC2=O)cc(OC)c1	4	5
O=C(Nc1nnc(-c2ccc(F)cc2)o1)c1ccc(S(=O)(=O)N2CCCc3ccccc32)cc1	-72	-5
O=C1CCCC2=C1C(c1cccc([N+](=O)[O-])c1)Nc1ccc(C(=O)c3ccccc3)cc1N2 (configuration not stated)	-8	56*
CN(C)CCNC(=O)C1CCN(c2cncnc2N2CCOCC2)CC1	0	6
N#CC1=C(N)N(c2ccc(F)cc2)C2=C(C(=O)CCC2)C1c1ccc(F)cc1 (configuration not stated)	-6	0
SMILES	Pf apPOL block	mHTT CaM bind
Cc1ccccc1C(=O)N1CCCN(c2ccc(NC(=O)C(C)(C)C)cn2)CC1	-6	1
Cc1nc2sccn2c1-c1csc(Nc2ccc([N+](=O)[O-])cc2)n1	-1	10
CNC(=O)c1ccc2c(c1)N(C(=O)c1ccc(OC)cc1)CC2	-1	100*
O=C(Nc1cccc(C(F)(F)F)c1)/C(=C/c1ccco1)NC(=O)c1ccsc1	4	14
CC1(C)CC(=O)C2=C(C1)N=C1c3ccccc3C(=O)C1C2c1cccc(F)c1 (configuration not stated)	-9	10
O=C1CC(c2ccc(Cl)c(Cl)c2)CC(O)=C1C=NCCN1CCNCC1 (configuration not stated)	-3	59*
CCOC(=O)C(=CNc1nc(C(=O)OCC)cs1)C(=O)OCC	-5	·
COc1cccc(C(C)NC(=O)c2noc3c2CCc2ccc(OC)cc2-3)c1 (configuration not stated)	-1	-23
Clc1ccc(OC2=C(c3ccccc3)N3CCN=C3S2)cc1	0	60*
COc1ccc(NC(=O)C2CC(=O)N(CCc3c[nH]c4ccc(F)cc34)C2)c(OC)c1 (configuration not stated)	-1	29
COc1cccc(Nc2nc(-c3ccc(OC)c(F)c3)cs2)c1	-7	64*
COc1cc(OC)c(C2N(c3ccc(Cl)c(Cl)c3)C(=O)C3CCCN32)cc1OC (configuration not stated)	-1	98*
CC1(C)CC(NCc2cccc([N+](=O)[O-])c2)CC(C)(C)N1	-15	-2
N#Cc1c(-n2cccc2/C=N/O)sc2c1CCCC2	2	i
O=C(CSc1cccc2cccnc12)NC1CCCCC1	-2	16
OC(COc1ccc2c(c1)CCC2)CN1CCCC1 (configuration not stated)	0	-2
CN(CC(=O)NCc1cccnc1)S(=O)(=O)c1ccc(Br)cc1	-3	0
COc1ccc(CCNc2oc(COc3ccc(OC)cc3)nc2C#N)cc1	4	-5

Screens from PubChem.
